Assay outcomes: PubChem BioAssay, Broad Institute
In the library only some 4% were active in any assay of this set; here they are far more common.
DENV2 CPE: protects cells from dengue virus 2 cytopathic effect | DENV2-infected cells, cytopathic effect rescue, plate reader | CPE inhibition, % at 9.99 µM | hit rate 1.7% among 350,000; in the data active means CPE inhibition above about 20%, passing the limit was not always enough; inconclusive means no clear call, values can overlap the other calls; tested in BHK-21 cells;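 further: 0% = median of neutral control wells and 100% = median of positive control wells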
ERAP1 HTS inh: inhibitors of human ERAP1 aminopeptidase; hit rate 0.15% among 340,000; inhibition, % at 10.7 µM; AID 652197; recombinant ERAP1, Leu-AMC fluorescence, 60 min;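 active means mean replicate inhibition of at least 30%, or all replicates individually reaching that 30% level; inactive means mean below 30% and not every replicate reaching it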;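 further: 0% = neutral control wells and 100% = L-leucinethiol positive control wells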
FGF22 binding: binders of recombinant human FGF22 by thermal shift. SYPRO orange fluorescence; percent of sucrose octasulfate shift, DMSO zero. AID 651658. Q9HCT0. activity (Tm shift, normalised), % at 9.99 µM. hit rate 1.5% among 340,000;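 active means mean Tm shift, scaled 0 neutral to 100 positive control, at about 1.3% or above, every replicate too, limit read from the data; inconclusive means no clear call, values can overlap the other calls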
RAD52 anneal inh: blocks human RAD52 DNA annealing | P43351 | recombinant RAD52 DNA annealing, FRET fluorescence | inhibition, % at 18.7 µM | hit rate 0.46% among 360,000 | AID 651710;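 active means every replicate showing at least 50% inhibition; inconclusive means mean inhibition at least 50% but not in every replicate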
AF4-AF9 inh: blocks AF4 peptide binding to human AF9 | P42568 | AlphaScreen, biotin-AF4 peptide binding to FLAG-AF9 | inhibition, % at 10 µM | hit rate 0.47% among 350,000;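 active means every replicate reaching a set inhibition limit, whatever the replicate mean, cut at about 25% in these data; inconclusive means mean inhibition reaches that limit but some replicates miss it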;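 further: 0% = plate neutral control median and 100% = total signal loss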
An asterisk follows results filed as active.

How did CN1CCN(C(=O)CN=[N+]=[N-])CC1 do in these assays?
DENV2 CPE: 1; ERAP1 HTS inh: -3; FGF22 binding: 0; RAD52 anneal inh: 5; AF4-AF9 inh: 0

How did COc1ccccc1N1CCN(CCc2c[nH]c3cc4c(cc23)OCO4)CC1 do in these assays?
DENV2 CPE: -7; ERAP1 HTS inh: -1; FGF22 binding: 0; RAD52 anneal inh: 1; AF4-AF9 inh: 30*

How did COC(=O)[C@@H]1[C@@H](CO)[C@@H]2Cn3c(ccc(-c4cccc(C(=O)N(C)C)c4)c3=O)[C@H]1N2CC1CC1 do in these assays?
DENV2 CPE: -13; ERAP1 HTS inh: -1; RAD52 anneal inh: -6; AF4-AF9 inh: -1

What do the screens show for `COc1ccc(OC(=O)N(C)C[C@@H]2OCc3ccccc3-c3c(n(C)c4ccccc34)C(=O)N([C@@H](C)CO)C[C@@H]2C)cc1`?
DENV2 CPE: -4; ERAP1 HTS inh: -1; FGF22 binding: 0; RAD52 anneal inh: 19; AF4-AF9 inh: 2

How did CCCNC(=O)N1[C@@H]2c3ccc(-c4cccc(C(=O)N(C)C)c4)c(=O)n3C[C@H]1[C@H](CO)[C@H]2C(=O)O do in these assays?
DENV2 CPE: -18; ERAP1 HTS inh: 1; FGF22 binding: 0; RAD52 anneal inh: 6; AF4-AF9 inh: -2

Results for COC(=O)[C@@H]1[C@@H](CO)[C@@H]2Cn3c(ccc(-c4cccnc4)c3=O)[C@H]1N2CCc1ccccc1 ?
DENV2 CPE: 6; ERAP1 HTS inh: -2; FGF22 binding: 0; RAD52 anneal inh: 3; AF4-AF9 inh: -12

How did C=CC1CN2CCC1C[C@@H]2CO (stereo not given in full) do in these assays?
DENV2 CPE: 20*; ERAP1 HTS inh: -3; FGF22 binding: 0; RAD52 anneal inh: 6; AF4-AF9 inh: -2

How did CCOP(=O)(OCC)c1cccc(O)c1 do in these assays?
DENV2 CPE: 2; ERAP1 HTS inh: -2; FGF22 binding: 45*; RAD52 anneal inh: -2; AF4-AF9 inh: -2

Results for COC(=O)[C@H]1[C@H](CO)[C@H]2Cn3c(ccc(-c4cccnc4)c3=O)[C@@H]1N2S(=O)(=O)c1ccccc1F ?
DENV2 CPE: 7; ERAP1 HTS inh: 0; FGF22 binding: 0; RAD52 anneal inh: 12; AF4-AF9 inh: 1

How did CC[N+]12CCC(CC1)C(C(O)(c1ccccc1)c1ccccc1)C2 (stereo not given) do in these assays?
DENV2 CPE: -7; ERAP1 HTS inh: -1; FGF22 binding: 0; RAD52 anneal inh: -6; AF4-AF9 inh: 0

How did CCCNC(=O)[C@@H]1[C@@H](CO)[C@@H]2Cn3c(cccc3=O)[C@@H]2N1CC do in these assays?
DENV2 CPE: -6; ERAP1 HTS inh: -2; RAD52 anneal inh: -19; AF4-AF9 inh: -1

Results for Cc1cccc(OP(N)(N)=O)c1C ?
DENV2 CPE: 0; ERAP1 HTS inh: -3; FGF22 binding: 43*; RAD52 anneal inh: -24; AF4-AF9 inh: -1

Results for O=C1NC2C(=CC(O)C(O)C2O)c2cc3c(c(O)c21)OCO3 (stereo not given) ?
DENV2 CPE: 88*; ERAP1 HTS inh: 6; FGF22 binding: 0; RAD52 anneal inh: -10; AF4-AF9 inh: -1

What do the screens show for `CC=Cc1ccc2n(c1=O)C[C@H]1[C@H](CO)[C@@H](C(=O)N(C)C)[C@@H]2N1C` (mixture of isomers)?
DENV2 CPE: 1; ERAP1 HTS inh: 3; FGF22 binding: 0; RAD52 anneal inh: -2; AF4-AF9 inh: 0

How did C[N+](C)(C)CC#CCN1CCCC1=O do in these assays?
DENV2 CPE: 16; ERAP1 HTS inh: 73*; FGF22 binding: 0; RAD52 anneal inh: -1; AF4-AF9 inh: -4

How did c1ccc(Cc2cnc(N3CCNCC3)nc2)cc1 do in these assays?
DENV2 CPE: -1; ERAP1 HTS inh: 64*; FGF22 binding: 0; RAD52 anneal inh: 37

How did COc1ccc(C2C3C=CC(C3)C2C(=O)O)cc1 (stereo not given) do in these assays?
DENV2 CPE: 4; ERAP1 HTS inh: -11; FGF22 binding: 43*; RAD52 anneal inh: -10; AF4-AF9 inh: -5

What do the screens show for `CCOC(=O)c1cc2cc(OC)ccc2n1C1CCN(Cc2ccccc2)CC1`?
DENV2 CPE: 35*; ERAP1 HTS inh: -2; FGF22 binding: 0; RAD52 anneal inh: 7; AF4-AF9 inh: 9

What do the screens show for `C=C[C@H]1CN2CC[C@H]1C[C@H]2[C@H](O)c1ccnc2ccccc12`?
DENV2 CPE: 14; ERAP1 HTS inh: 1; FGF22 binding: 0; RAD52 anneal inh: -4; AF4-AF9 inh: -4
